The structures appear in SMILES notation. The whole screen tested about 330,000 compounds, of which about 1,900 (0.58%) were called active. Inconclusive results (about 4%) are left out. The list is a sample of the results. Entries with a potency or affinity are not part of this list. Unmarked numbers belong to inactive results. No stated cut-off is given here; in the data, inconclusive means inhibition above about 70% without an active follow-up result; inactive means below that.

Experimental findings from PubChem BioAssay AID449762 (Southern Research Specialized Biocontainment Screening …, 2010) are described below.

The assay is described as follows: M. tuberculosis growth inhibition, HTS (AID 449762).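 Further: bacterial growth assessed after seven days of incubation.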 To be noted: M. tuberculosis H37Rv growth inhibition, 7H9 media; at 25 µM; active compounds read high.
By inhibition is commonly meant the relative decrease from the control value, in per cent. As for `Cc1nnc(SCC(=O)N(Cc2ccccc2)C(C)(C)C)[nH]c1=O`, the inhibition is 3.28%.

For the compound `O=C1c2ccccc2C(=O)N1Cc1ccc2c(c1)OCO2`, the inhibition is 4.9%.

Turning to `CC(C(=O)NC1CCCC1)N1C(=O)c2cccc3cccc1c23` (centres undefined), the inhibition is -3.8%.

Turning to `CCOC(=O)c1cnc(-n2nc(C)cc2C)nc1Nc1ccc(O)cc1`, the inhibition was -2.03%.

Take `CCOC(=O)c1cnc(-n2nc(C)cc2C)nc1Nc1cccc(C(=O)O)c1`: the inhibition was 19.4%.

In the case of `COc1ccc(CN2CCn3ncc(C(=O)Nc4cccc(C)c4)c3C2=O)cc1`, the inhibition is 3.51%.

Regarding `COc1ccc(C(CNC(=O)C2CC2)N(C)C)cc1` (centres undefined), the inhibition was -15.1%.

Turning to `CCSc1nnc(C)n1-c1ccc(C(=O)O)cc1`, the inhibition is -3.32%.

With `O=C1c2ccc(-c3nc4ccccc4o3)cc2C(=O)N1Cc1cccnc1`, the inhibition is 6.12%.

`CCc1ccc(OCC(=O)Nc2ccc(-c3nc4ccccc4o3)c(O)c2)cc1`: the inhibition is -3.85%.

`CC(C)NC(=O)c1ccc(-n2c(=S)[nH]c3ccccc3c2=O)cc1`: the inhibition was -2.47%.

Regarding `CCN(CC)S(=O)(=O)c1ccc(N2CCCC2)c(NC(=O)c2nn(C)c(=O)c3ccccc23)c1`, the inhibition is -4.45%.

As to `CCN(CC)S(=O)(=O)c1ccc2[nH]cc(C(=O)NCCN3CCCCCC3)c(=O)c2c1`, the inhibition is -8.55%.

Regarding `CCN(CC)S(=O)(=O)c1ccc2[nH]cc(C(=O)NCCc3ccccc3)c(=O)c2c1`, the inhibition was 4.1%.

For the compound `CCN(C(=O)c1cc(Cl)ccc1OC)c1ccccc1`, the inhibition is -7.73%.

For `CCOC(=O)C1=C(C)C(c2cccc(Oc3ccccc3)c2)NC(=S)N1` (centres undefined), the inhibition was 10.7%.

`COc1ccc(-c2csc(NS(=O)(=O)c3ccc([N+](=O)[O-])cc3)n2)cc1`: the inhibition is 1.1%.

As for `COc1ccc(-c2nc(-c3ccccn3)ncc2S(C)(=O)=O)cc1`, the inhibition was -1.3%.

Consider `Cc1ccccc1-n1c2nc(=O)n(C)c(=O)c-2cc2ccccc21`, for which the inhibition was 0.96%.

`c1ccc(-c2nccc(-c3ccco3)n2)nc1`: the inhibition is 58.2%.

Consider `Cc1ccc(-n2c3nc(=O)n(C)c(=O)c-3cc3ccccc32)cc1`, for which the inhibition was 10.4%.

Regarding `Cc1ccc(NC(=O)CSc2nc(=O)n(CCN3CCOCC3)c3c2CCCC3)cc1`, the inhibition was -2.61%.

Take `CCCS(=O)(=O)N1CCC(C(=O)NCCc2ccccc2)CC1`: the inhibition is 4.73%.

In the case of `CCc1cc(C(=O)Cc2ccccn2)c(O)cc1O`, the inhibition is -1.89%.

As to `CCc1cc(/C(Cc2ccccn2)=N\O)c(O)cc1O`, the inhibition was -0.69%.

In the case of `CC(/C=C/c1ccc(C)o1)=C\C(=O)O`, the inhibition was 8.65%.

For `CC(/C=C\c1ccccc1)=C/C(=O)O`, the inhibition was -1.86%.

Consider `N#CC(C(=O)O)=C1CCCC1`, for which the inhibition is -4.52%.

Take `COc1ccc(COc2cc(-c3cccc(OC)c3)nc3ccc(NC(=O)c4ccc(N(C)C)cc4)cc23)cc1`: the inhibition is -16.9%.

As for `COc1ccc(COc2cc(-c3cccc(OC)c3)nc3ccc(NC(=O)c4ccc(Cl)cc4)cc23)cc1`, the inhibition is 56.2%.

`O=C(NC1CCN(S(=O)(=O)c2ccccc2F)CC1)c1ccco1`: the inhibition is -8.86%.

Turning to `COc1cccc(NC(=O)CN(C)C(=O)C2CC3C=CC2C3)c1` (centres undefined), the inhibition is 0.94%.

For `CCN(c1ccccc1)S(=O)(=O)c1ccc(Cl)c(NC(=O)CNCc2ccccc2OC)c1`, the inhibition was -4.74%.

Turning to `NS(=O)(=O)c1cccc(NC(=O)COc2ccc([N+](=O)[O-])cc2)c1`, the inhibition is -1.48%.

On to `O=C(NCc1ccc(F)cc1)C1(S(=O)(=O)c2ccc(Cl)cc2)CC1`, for which the inhibition was -0.39%.

As for `CN(C)c1ccc(C=C2C(=O)OC(C)(C(C)(C)C)OC2=O)cc1` (centres undefined), the inhibition was 0.2%.

Regarding `COc1ccccc1/C=C1\N=C(C(C)(C)C)OC1=O`, the inhibition was 7.56%.

For `CC(C)Cn1c(NCCN(C)C)nc2c1c(=O)[nH]c(=O)n2C`, the inhibition was -4.76%.

On to `CCNc1nc2c(c(=O)[nH]c(=O)n2C)n1CC(C)C`, for which the inhibition was -9.92%.

As to `Cc1c(Cl)cccc1NC(=O)CSc1nnnn1C`, the inhibition was 1.96%.

Regarding `CC(C)Oc1ccc(C(CCNCc2ccc(O)cc2)c2ccccc2)cc1` (centres undefined), the inhibition is 62.7%.

Regarding `COc1ccc(C(CCNCc2ccc(N(C)C)cc2)C(C)C)cc1` (centres undefined), the inhibition was 10.7%.

In the case of `CSc1ccc(CCNC(=O)c2cc(C)nn2-c2ccccc2)cc1`, the inhibition was 3.36%.

`COc1ccc(NC(=O)CCNC(=O)c2ccccc2)cc1S(N)(=O)=O`: the inhibition is -4.86%.

On to `CC(=O)c1ccc(COC(=O)c2cc3ccccc3oc2=O)cc1`, for which the inhibition is 13.6%.

For `CCOC(=O)c1cc2c(ccc3ccccc32)oc1=O`, the inhibition was 52.8%.

As for `COC(=O)c1ccc(COC(=O)c2cc3ccccc3oc2=O)cc1`, the inhibition was 15.8%.

Consider `CCOC(=O)c1cc2ccc(OC)cc2oc1=O`, for which the inhibition was 14%.

For the compound `O=C(/C=C/c1ccccc1)N1c2ccccc2Sc2ccc(C(F)(F)F)cc21`, the inhibition is 25.3%.

For `COc1cccc(-n2c(CN3CCN(c4ccccn4)CC3)nc3ccc([N+](=O)[O-])cc3c2=O)c1`, the inhibition is -0.01%.

As to `COc1ccc(NC(=O)CSc2nc3c(c(=O)n2-c2ccc(C)cc2)SCC3)c(OC)c1`, the inhibition was -1.52%.

Consider `Cc1ccccc1C(=O)NCCCNC(=O)c1cnccn1`, for which the inhibition was 4.01%.

In the case of `COc1ccc(CCNC(=O)CNS(=O)(=O)c2cccs2)cc1OC`, the inhibition is -11.3%.

Regarding `CCOc1ccc(S(=O)(=O)NC(Cc2cnc[nH]2)C(=O)O)cc1` (centres undefined), the inhibition is -6.37%.

For `C=CC(=O)Nc1cccc(Oc2ncnc3[nH]cc(-c4cnc5ccccc5c4)c23)c1`, the inhibition was 1.76%.

On to `CC(=O)Nc1cccc(OCC(=O)Nc2ccc(F)cc2)c1`, for which the inhibition was -11.2%.

Regarding `Cc1ccc(NC(=O)COC(=O)Cn2cnc3ccccc32)c(C)c1`, the inhibition is 5.43%.

Consider `Cc1cccc(Cn2cc(/C=C/[N+](=O)[O-])c3ccccc32)c1`, for which the inhibition is -0.16%.

For the compound `O=[N+]([O-])/C=C/c1cn(Cc2ccc(Cl)cc2)c2ccccc12`, the inhibition was 3.28%.

Regarding `COc1cc(CN(CC2CCCO2)C(=O)c2cccs2)cc(OC)c1OC` (centres undefined), the inhibition was 1.89%.

With `CC(C)Oc1ccc(N2CC(C(=O)Nc3ccccn3)CC2=O)cc1` (centres undefined), the inhibition is 10.3%.

In the case of `CCOc1ccc(N2CC(C(=O)Nc3ccccn3)CC2=O)cc1` (centres undefined), the inhibition is 12.2%.

As to `O=C(O)C1CC(=O)N(c2ccc(OCc3ccccc3Cl)cc2)C1` (centres undefined), the inhibition was 35.8%.

As to `O=C(OCc1ccccc1Cl)C1CC(=O)N(Cc2ccco2)C1` (centres undefined), the inhibition was 5.47%.

As for `COc1ccc(COC(=O)C2CC(=O)N(Cc3ccc(C)cc3)C2)cc1` (centres undefined), the inhibition was 16.4%.

As for `NC(=O)C1CC(=O)N(c2ccc(OCc3ccccc3Cl)cc2)C1` (centres undefined), the inhibition was 7.94%.

For the compound `O=C(COC(=O)c1ccc(Cl)nc1)NNC(=O)c1ccc(Cl)cc1`, the inhibition is 5.61%.

`O=C(NCCC1=CCCCC1)c1cc(S(=O)(=O)N2CCOCC2)c(Cl)cc1Cl`: the inhibition is 2.93%.

With `CCc1ccccc1N(CC(=O)NCC1CCCO1)C(=O)CCC(=O)Nc1cc(C)on1` (centres undefined), the inhibition was -3.22%.

Turning to `COc1ccc(OC)c(S(=O)(=O)N2CCC(C(=O)Nc3cc(C)ccc3C)CC2)c1`, the inhibition was -10.6%.

With `Cc1ccccc1C1C(C#N)=C2N=C(N)c3ccccc3N2C2=C1C(=O)CCC2` (centres undefined), the inhibition was 6.31%.

As to `CCOC(=O)/C(=N\Nc1ccccc1)c1csc(Nc2ccc(C)cc2)n1`, the inhibition was 7.86%.

Turning to `CCOC(=O)/C(=N\Nc1ccc(C(C)=O)cc1)c1csc(Nc2ccccc2)n1`, the inhibition is -1.99%.

As for `Cc1ccc(NC(=O)CN(C)C(=O)c2ccc3[nH]c4c(c3c2)CC(C)CC4)cc1` (centres undefined), the inhibition was -5.07%.

For the compound `O=C(OCc1ccc(Cl)cc1)c1cnccn1`, the inhibition was 31.1%.

As for `O=C(c1ccccc1)c1ccc(COC(=O)c2cnccn2)cc1`, the inhibition is 18%.

For the compound `COC(=O)CN(c1cccc(OC)c1)S(C)(=O)=O`, the inhibition is 1.45%.

Turning to `CN(C)C(CNc1ncnc2sccc12)c1cccs1` (centres undefined), the inhibition is -3.95%.

`CCOC(=O)c1sc2ncnc(NCc3ccco3)c2c1C`: the inhibition was 0.46%.

Regarding `NC(=O)c1ccsc1NC(=O)COC(=O)Cc1c[nH]c2ccccc12`, the inhibition was 2.86%.

Take `COc1ccc(/C=C2/SC(=O)N(CCNC(=O)CC(NC(C)=O)c3ccccc3)C2=O)cc1` (centres undefined): the inhibition is -1.58%.

Take `Cc1ccc(CC(=O)Nc2ccc(Cl)cn2)cc1`: the inhibition was 3.62%.

With `Cc1ccc(NC(=O)Cc2ccc(Cl)cc2)nc1`, the inhibition was 11.2%.

On to `O=C(c1ccc(Cl)cc1)N1N=CCC1(O)c1ccc(Cl)cc1` (centres undefined), for which the inhibition was 2.13%.

For `C[C@H](NC(=O)c1[nH]cnc1C(=O)Nc1ccon1)c1ccccc1`, the inhibition is -0.305%.

Turning to `O=C(OCC(=O)N1CCN(C(=O)c2ccco2)CC1)c1cc(-c2ccco2)nc2ccccc12`, the inhibition is 6.06%.

With `O=C(OCC(=O)N1CCN(C(=O)c2ccco2)CC1)c1cc(-c2ccc(Cl)c(Cl)c2Cl)nc2ccccc12`, the inhibition was 4.98%.

For the compound `COc1ccc(CN(C)C(=O)C(Cc2ccccc2)NC(=O)c2ccccc2)c(OC)c1` (centres undefined), the inhibition was 0.87%.

As to `COc1cc(CN2CCC(n3nccc3NC(=O)CCCc3ccccc3)CC2)ccc1F`, the inhibition was -1.97%.

As for `CCC(C)(C)C1CCC(=NNC(=S)Nc2ccccc2)CC1` (centres undefined), the inhibition is 6.86%.

Consider `CC1CCC/C(=N\NC(=O)Nc2ccccc2)C1` (centres undefined), for which the inhibition was -3.97%.

In the case of `CCN(CC(=O)NCc1ccc(Cl)cc1)C(=O)c1ccc(S(=O)(=O)N(C)C)cc1`, the inhibition was -8.9%.

As for `Cc1ccc(N=C2C(=S)N(c3ccc(C)cc3)C(=N)N2/N=C/c2ccc(Cl)cc2)cc1`, the inhibition is -4.74%.

In the case of `N=C1N(/N=C/c2ccccc2)C(=Nc2ccccc2)C(=S)N1c1ccccc1`, the inhibition was -15.3%.
